# KB-3-1 cytotox – qHTS assay for MDR1-selective chemotherapeutics: Primary screen using the parental adenocarcinoma cell KB-3-1. KB-3-1 viability, CellTiter-Glo ATP luminescence, 72 h. Potency, µM (doses to about 46.1 µM), hits mostly cytotoxic. 400,000 compounds, 1.4% hits. AID 1347075, 2019; also: nearly all actives have a fitted effect of over 60% in size
#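 Cytotoxicity in the drug-sensitive parental line KB-3-1 was scored as loss of CellTiter-Glo luminescence following 72 h incubation with compound. Values come from curve fitting of normalized concentration-response data.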
# HT1080 IDH1KD tx – qHTS for induction of synthetic lethality in tumor cells producing 2HG: qHTS for the HT-1080-IDH1KD cell line. Potency, µM (titrated, usually from 46.1 µM), usual class: cytotoxic. HT-1080 IDH1 knockdown viability, ATP luminescence, 48 h. AID 686971, 2013. 360,000 compounds, 2% hits
#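 Luminescent ATP read-out (CellTiter-Glo, 10 min at room temperature) after 48 h compound exposure at 37 °C gave viability of IDH1-knockdown HT-1080 cells. Activity was normalised to DMSO and cell-free wells, then fitted as concentration-response curves.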
# KB-V1 MDR tox – qHTS assay for MDR1-selective chemotherapeutics: Primary screen using the drug-selected MDR subline cells KB-V1; KB-V1 MDR cells viability, CellTiter-Glo, 72 h; Potency, µM (top dose mostly 46.1 µM), usual class: cytotoxic; 400,000 compounds, 3.4% hits; also: nearly all actives have a fitted effect of over 60% in size
#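 Readout: CellTiter-Glo luminescence, 10 min after addition. Cells: KB-V1 MDR subline, 72 h at 37 degrees C with compound. Analysis: corrected, normalized data fitted to concentration-effect curves.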
# SW480 rerep – A quantitative high throughput screen for small molecules that induce DNA re-replication in SW480 colon adenocarcinoma cells; SW480 DNA re-replication, Hoechst DNA content imaging, 48 h; Potency, µM (highest dose often 46.1 µM), usual class: activators; 340,000 compounds, 1.8% hits; also: nearly all actives have a fitted effect of over 55% in size
#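 Cells (250 per well) received 23 nL compound or DMSO by pin tool and were kept 48 hr at 37 C, 5% CO2. Nuclei were then stained with Hoechst for 40 min and scanned for DNA content.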
# HT1080NT lethal – qHTS for induction of synthetic lethality in tumor cells producing 2HG: qHTS for the HT-1080-NT fibrosarcoma cell line | Potency, µM (titrated, usually from 46.1 µM), usual class: cytotoxic | HT-1080-NT fibrosarcoma viability, CellTiter-Glo ATP luminescence, 48 h | AID 686970, 2013 | 360,000 compounds, 1.6% hits;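 also: NT is the 2HG producing partner of a matched IDH1 knockdown line; nearly all actives have a fitted effect of over 55% in size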
#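 Viability by CellTiter-Glo luminescence after 48 h compound exposure at 37C of HT-1080-NT cells (750/well, RPMI, 5% FBS). % activity scaled between DMSO wells and medium-only wells, then curve-fitted and categorized by curve class.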
# MCF10A rereplic – A quantitative high throughput screen for small molecules that induce DNA re-replication in MCF 10a normal breast cells | Potency, µM (top dose mostly 46.1 µM), hits mostly activators | 350,000 compounds, 2.9% hits | MCF 10A DNA re-replication, Hoechst nuclear intensity, 48 h | AID 624296, 2012; also: nearly all actives have a fitted effect of over 50% in size
# Hits are given with their value; - = inactive; ? = inconclusive; . = no result shown; [ ] = dose if it differs, or a comment. Only some compounds are listed: those with a hit (about 7.9% of all), similar ones and a draw of the others. Calls follow the shape of the dose curve; as a rule, active = well fitted curve in the direction sought with a large enough effect; inconclusive = small, poorly fitted or top-dose-only effect, or another doubt; inactive = no such curve, though single readings can be large; an effect the other way counts as inactive or inconclusive.
SMILES,KB-3-1 cytotox,HT1080 IDH1KD tx,KB-V1 MDR tox,SW480 rerep,HT1080NT lethal,MCF10A rereplic
CCOC(=O)c1c(SCCN2CCCC2)n(-c2ccccc2)c(=S)n(-c2ccccc2)c1=O,-,7.3µM,-,6.5µM,?,4.6µM
O=S(=O)(c1ccc2c(c1)nc(COc1ccc(Cl)cc1)n2CC1CCCO1)N1CCOCC1 (configuration not stated),-,-,23µM,-,-,-
COc1ccc(C2c3ccc4ccccc4c3Oc3ncn(CCN(C)C)c(=N)c32)cc1 (configuration not stated),?,?,?,?,?,21µM
COC(=O)c1cc2occc2n1Cc1nc(-c2cccc(Br)c2)oc1C,-,.,?,.,.,.
CCOc1ccc2[nH]c(C(=O)N/N=C/c3ccc(OC)cc3)cc2c1,1.46µM,1.3µM,?,1.16µM,0.92µM,?
Cc1cc(=O)[nH]c(N=N/C(=N/Nc2ccccc2C)c2ccccc2)n1,4.6µM,?,-,5.2µM,?,-
Cc1ccc(C)c(NC(=O)C(CC(C)C)N2Cc3ccccc3C2=O)c1 (configuration not stated),-,.,-,.,.,.
CCn1c(=O)c2cc(C(=O)NCc3cc(OC)ccc3OC)sc2c2ccccc21,-,.,-,.,.,.
O=c1[nH]c(C(F)(F)C(F)(F)C(F)(F)F)no1,-,-,-,-,-,-
CCOC1=C2CN(S(=O)(=O)c3ccc(C)cc3)C(c3ccc(C)cc3)CC2N(S(=O)(=O)c2ccc(C)cc2)C(c2ccccc2)C1 (configuration not stated),3.3µM,-,?,.,-,.
O=c1cc(-c2ccccc2Cl)oc2cccc(O)c12,-,-,-,-,-,-
Cc1cc(=O)n2[nH]cc(-c3ccccc3)c2n1,-,-,-,-,-,-
N#CC1=C(N)NC(SCC(=O)O)=C(C#N)C12CCCC2,-,-,?,-,-,-
CC(C(=O)N1CCCCC1)N1CCN(S(=O)(=O)c2ccc(Cl)cc2)CC1 (configuration not stated),-,-,-,-,-,?
O=C(NCc1ccc(Cl)cc1)c1cnc(N2CCOCC2)c2ccccc12,?,.,-,.,.,.
Cc1ccc(NC(=S)N2CCCC(c3nc4ccccc4[nH]3)C2)cc1 (configuration not stated),-,-,-,-,-,-
CCNC(=S)NNC(=O)c1cc(-c2cccnc2)nc2ccccc12,-,-,?,-,-,-
CCOc1ccc(CN2C(=O)c3ccccc3Sc3ccc(C(=O)NCc4ccco4)cc32)cc1,-,.,-,.,.,.
Cn1c(SCc2c(Cl)cccc2Cl)nnc1-c1cccs1,-,-,18µM,-,?,-
CCOc1ccccc1CN(Cc1ccco1)S(=O)(=O)c1ccc(-n2cnnn2)c(OC)c1,?,?,?,8.2µM,?,?
CC1CC(C)CN(S(=O)(=O)c2ccc(NC(=O)c3ccc(=O)[nH]c3)cc2)C1 (configuration not stated),4.6µM,5.2µM,-,?,5.8µM,5.8µM
CCN(c1cccc(C)c1)S(=O)(=O)c1ccc(N2CCCCS2(=O)=O)cc1,-,.,?,.,.,.
CC(=O)c1cccc(NC(=O)c2c(C)nn(-c3ccc(F)cc3)c2-n2cccc2)c1,-,.,?,.,.,.
Cc1c(Cc2ccccc2)c(=O)oc2c(O)c(O)ccc12,?,-,-,?,-,21µM
COc1ccc(CCN(C(=O)C(F)(F)F)C(C(=O)NC2CCCC2)c2cccs2)cc1OC (configuration not stated),-,-,9.2µM,-,-,-
SMILES,KB-3-1 cytotox,HT1080 IDH1KD tx,KB-V1 MDR tox,SW480 rerep,HT1080NT lethal,MCF10A rereplic
COc1ccc(OC)c(NS(=O)(=O)c2ccc(NC(C)=O)cc2)c1,?,-,21µM,-,-,?
Cc1nc2ccc(C(=O)N3c4ccccc4CC3C)cc2s1 (configuration not stated),?,18µM,?,?,?,?
O=C(NCc1ccccc1)c1ccc(CN2CCOCC2)cc1,-,-,-,-,-,-
Cc1nc(N2CCOCC2)c2oc3ccccc3c2n1,-,-,15µM,-,-,?
Cc1ccc(NC(=S)c2nc3ccccc3[nH]2)c(C)c1,21µM,-,?,-,-,?
O=C(NC1CCCCC1)C1CCN(S(=O)(=O)N2CCCCCC2)CC1,-,-,16µM,-,-,-
COCc1c(C(=O)N2CCc3ccccc32)oc2ccccc12,-,-,-,-,-,?
CCOC(=O)c1ccc(NC(=O)CSc2nc(-c3ccc(OC)cc3)cc(C(F)(F)F)c2C#N)cc1,-,.,-,.,.,.
Cc1ccc2c(=O)cc(C(=O)Nc3sc4c(c3C(N)=O)CCCC4)oc2c1,-,.,-,.,.,.
Cc1ccc(NC(=O)c2ccc(S(=O)(=O)N3CCCCC3)cc2)cc1,-,-,-,-,-,-
COc1ccc(C(=O)C2CCN(C(=O)c3ccc(OC)cc3)CC2)cc1,?,?,6.5µM,-,-,-
O=C(c1ccccc1)N1CCCc2ccccc21,-,-,-,-,-,-
COC(=O)c1ccc(-c2ccco2)n1Cc1nc(-c2ccc(OC)c(OC)c2)oc1C,?,?,-,-,-,18.4µM
CCC1(C)Cc2c(sc3nnn(CC(=O)Nc4ccccc4C)c(=O)c23)CO1 (configuration not stated),-,-,14.6µM,-,-,-
COc1ccc(N2CCN(C(=O)CCNS(=O)(=O)c3ccc(Br)s3)CC2)cc1,?,-[9.24 µM],13µM,-,-,-
Cc1cccc(C)c1N(CC(=O)N1CCN(c2ccccc2F)CC1)S(C)(=O)=O,-,-,-,-,-,0.65µM
COc1ccccc1N1CCN(C(=O)c2nc(SC)ncc2Cl)CC1,4.11µM,.,4.11µM,.,.,.
Cn1nc(C(C)(C)C)cc1C(=O)NCc1ccc(N2CCCC2=O)cc1,0.65µM,?,0.58µM,-,?,-
Cc1ccc(NCCC(=O)c2cccc([N+](=O)[O-])c2)cc1,-,?,-,?,?,6.5µM
CCc1ccc(NC(=O)N(CCN2CCOCC2)Cc2ccc3c(c2)CCCN3CC)cc1,-,?,21µM,-,-,-
C=C(CN(C)C)C(=O)c1ccc(C)cc1C,?,5.8µM,?,5.8µM,?,2.91µM
